This passage reports outcome and Potency results from PubChem BioAssay (NCATS).

The target in experiment [1] is ATP-dependent DNA helicase Q1 (Homo sapiens) (UniProt P46063). The experiment can be described thus: qHTS Validation Assay for Inhibitors of RecQ-Like Dna Helicase 1 (RECQ1) (AID 2353). To be noted: recombinant RECQ1 helicase DNA unwinding assay; series mostly up to 25.6 µM. The essentials: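 RECQ1T1 50 nM; forked duplex (20 bp + 30-nt ss tails) 200 nM, ATP 2 mM final; pH 8.0, 2 mM MgCl2, 2.5 ug/ml poly(dI-dC); 15 min compound preincubation; discontinuous kinetic read over 2 h at RT.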
Chain of ATP-dependent DNA helicase Q1 (Homo sapiens) (P46063 whole entry, looked up): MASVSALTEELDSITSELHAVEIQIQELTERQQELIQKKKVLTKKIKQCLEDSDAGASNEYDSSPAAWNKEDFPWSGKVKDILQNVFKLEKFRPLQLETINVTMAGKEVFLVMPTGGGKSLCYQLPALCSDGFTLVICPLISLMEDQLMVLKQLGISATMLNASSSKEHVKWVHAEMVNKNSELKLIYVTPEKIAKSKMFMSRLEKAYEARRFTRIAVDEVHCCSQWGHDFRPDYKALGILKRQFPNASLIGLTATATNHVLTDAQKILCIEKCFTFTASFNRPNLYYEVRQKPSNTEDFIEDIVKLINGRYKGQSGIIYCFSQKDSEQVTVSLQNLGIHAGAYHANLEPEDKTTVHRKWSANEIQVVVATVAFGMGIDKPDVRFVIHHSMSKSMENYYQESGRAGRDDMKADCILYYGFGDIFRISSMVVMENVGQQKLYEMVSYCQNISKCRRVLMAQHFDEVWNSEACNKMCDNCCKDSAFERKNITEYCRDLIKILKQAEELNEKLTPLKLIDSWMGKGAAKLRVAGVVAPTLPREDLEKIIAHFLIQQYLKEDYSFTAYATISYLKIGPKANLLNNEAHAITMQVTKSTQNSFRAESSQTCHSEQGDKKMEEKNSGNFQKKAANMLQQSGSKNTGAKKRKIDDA

Experiment [2] deals with RecQ-like DNA helicase BLM (Homo sapiens) (UniProt P54132). The experiment can be described thus: qHTS Validation Assay for Inhibitors of Bloom's syndrome helicase (BLM) (AID 2364). The note with it: BLM helicase DNA unwinding, fluorescence, in vitro; series mostly up to 57.1 µM. Put shortly:
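BLM 50 nM in 25 mM Tris-HCl pH 8.0, 5 mM NaCl, 2 mM MgCl2, 1 mM DTT, 0.01% Tween-20, 2.5 ug/ml poly(dI-dC); 15 min cpd preinc, RT. Start: 200 nM forked DNA + 2 mM ATP (final). TAMRA read, 2 reads 2 h apart.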

Experiment [3] is described as follows: qHTS for differential inhibitors of proliferation of Plasmodium falciparum line W2 (AID 1883).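 Note: potency is the fitted concentration of half-maximal effect; parasites grown with compound for 72 h before lysis and staining.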 The note with it: Plasmodium falciparum W2 proliferation inhibition.
Experiment [4] can be described thus: qHTS for differential inhibitors of proliferation of Plasmodium falciparum line HB3 (AID 1886).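 Note: parasites grown with compound for 72 h before SYBR Green readout.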 The note with it: series mostly up to 28.7 µM.
Experiment [5] in a line: Cytometric Cell-Based qHTS for Inhibitors of the mTORC1 Signaling Pathway in MEF (Tsc2-/-, p53-/-) Cells (AID 2660).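 Note: Tsc2 and p53 null MEFs carrying empty vector with compound for 24 h; percent of cells above a phospho-rpS6 to PI ratio cutoff in each well.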 To be noted: mTORC1 pathway cytometry; series mostly up to 38.3 µM. The source says:
NIH Molecular Libraries Probe Production Centers Network [MLPCN]
NIH Chemical Genomics Center [NCGC]
Assay Submitter (PI): Blenis, John; Hoffman, Greg; Harvard University
NCGC Assay Overview: The mammalian target of rapamycin (mTOR) is an intracellular serine/threonine kinase Aberrant regulation of mTOR signaling plays a causative role in a number of human diseases, including cancer, benign tumors such as lymphangioleiomyomatosis (LAM) and Tuberous Sclerosis Complex (TSC), and metabolic diseases such as diabetes and obesity. This project aims to identify inhibitors of ribosomal protein S6 (rpS6) phosphorylation. The phosphorylation of rpS6 is a key event downstream of mTOR activation. […]
For quantitative high throughput analysis of mTORC1 signaling, we developed a cell-based assay for immuno-fluorescence based detection of rpS6 phosphorylation on the Acumen Explorer that will be used a platform for the primary small molecule screen. […] The fluorescence emission from the Alexa-488 conjugated rpS6 phospho-235/236 antibody staining is selected using a […] band pass filter. Fluorescence emission from the PI stain is selected using a 575-640 nm band pass filter. The normalized phospho-S6 staining is calculated as the ratio of the integrated Alexa 488 intensity divided by the integrated PI intensity for the single concentration rapamycin control (7.5 nM) and DMSO columns. […]

A short description of experiment [6]: High Content Imaging Cell-Based qHTS for Inhibitors of the mTORC1 Signaling Pathway in MEF (Tsc2-/-, p53-/-) Cells (AID 2666).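 Note: percent of cells scored positive for phospho-rpS6 Ser235/236 immunostaining by imaging.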 To be noted: at 38.3 µM (top of the series). The essentials: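 Inhibition of rpS6 phosphorylation is measured by immunofluorescence imaging in empty-vector Tsc2-/-, p53-/- mouse embryonic fibroblasts after 24 hrs compound exposure at 37 degree Celsius. Results are reported as % positive cells per well.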

The nature of experiment [7]: High Content Imaging Cell-Based qHTS for Inhibitors of the mTORC1 Signaling Pathway in MEF Cells (AID 2667).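 Note: Tsc2-/- p53-/- MEFs stably re-expressing wild-type Tsc2 exposed 24 h.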 The note with it: series mostly up to 38.3 µM. Put shortly:
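Fixed-cell imaging of phospho-S6 (Ser235/236, Alexa-488) after 24 hrs of compound treatment at 37 degree Celsius. Signal was normalized to Hoechst, and thresholds from the highest and lowest wells split cells into % active versus % non-active.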

The nature of experiment [8]: Validation screen for small molecules that induce DNA re-replication in MCF 10A normal breast cells (AID 463097). Note: nearly all actives have a fitted effect of over 60% in size. To be noted: MCF 10A cells, DNA re-replication phenotype imaging; series mostly up to 46.1 µM. Put shortly:
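Following 48 hr compound incubation (37 C, 5% CO2), MCF 10A cells receive Hoechst for 40 min at 37 C. Nuclei are then scanned (excitation 405 nm, emission 500-530 nm) for total fluorescence intensity.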

Experiment [9] concerns the target Ubiquitin carboxyl-terminal hydrolase 2 (Homo sapiens) (UniProt O75604). Description: qHTS Validation Assay for Inhibitors of Ubiquitin-specific Protease USP2a Using CHOP2 as the Reporter (AID 463106). To be noted: USP2a cleavage of CHOP2 reporter, enzymatic; series mostly up to 38.3 µM. The essentials:
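Inhibition is expressed relative to NEM as the full-inhibition control, with concentration-response curves classed by fit quality, magnitude and activity. Enzyme (USP2 core, 10nM) meets 25nM Ub-CHOP2 after compound preincubation; readings are taken at 60min.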

For experiment [10], the target named is DNA polymerase III PolC-type (Bacillus subtilis (strain 168)) (UniProt P13267). The experiment can be described thus: qHTS Validation Assay for the Inhibitors of DNA Replication in Gram-Positive Bacteria (AID 485295).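 Note: reconstituted holoenzyme with PolC plus beta clamp SSB and primase; PicoGreen fluorescence of double-stranded DNA made on primed circular M13 template.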 The note with it: Gram-positive bacterial DNA replication assay; series mostly up to 57.1 µM. Put shortly: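 Inhibition of DNA synthesis by the reconstituted PolC holoenzyme, monitored through PicoGreen staining of dsDNA formed from ssM13Gori, dNTPs and NTPs, with compound preincubation and room-temperature reaction.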
Chain of DNA polymerase III PolC-type (Bacillus subtilis (strain 168)) (P13267 whole entry, looked up): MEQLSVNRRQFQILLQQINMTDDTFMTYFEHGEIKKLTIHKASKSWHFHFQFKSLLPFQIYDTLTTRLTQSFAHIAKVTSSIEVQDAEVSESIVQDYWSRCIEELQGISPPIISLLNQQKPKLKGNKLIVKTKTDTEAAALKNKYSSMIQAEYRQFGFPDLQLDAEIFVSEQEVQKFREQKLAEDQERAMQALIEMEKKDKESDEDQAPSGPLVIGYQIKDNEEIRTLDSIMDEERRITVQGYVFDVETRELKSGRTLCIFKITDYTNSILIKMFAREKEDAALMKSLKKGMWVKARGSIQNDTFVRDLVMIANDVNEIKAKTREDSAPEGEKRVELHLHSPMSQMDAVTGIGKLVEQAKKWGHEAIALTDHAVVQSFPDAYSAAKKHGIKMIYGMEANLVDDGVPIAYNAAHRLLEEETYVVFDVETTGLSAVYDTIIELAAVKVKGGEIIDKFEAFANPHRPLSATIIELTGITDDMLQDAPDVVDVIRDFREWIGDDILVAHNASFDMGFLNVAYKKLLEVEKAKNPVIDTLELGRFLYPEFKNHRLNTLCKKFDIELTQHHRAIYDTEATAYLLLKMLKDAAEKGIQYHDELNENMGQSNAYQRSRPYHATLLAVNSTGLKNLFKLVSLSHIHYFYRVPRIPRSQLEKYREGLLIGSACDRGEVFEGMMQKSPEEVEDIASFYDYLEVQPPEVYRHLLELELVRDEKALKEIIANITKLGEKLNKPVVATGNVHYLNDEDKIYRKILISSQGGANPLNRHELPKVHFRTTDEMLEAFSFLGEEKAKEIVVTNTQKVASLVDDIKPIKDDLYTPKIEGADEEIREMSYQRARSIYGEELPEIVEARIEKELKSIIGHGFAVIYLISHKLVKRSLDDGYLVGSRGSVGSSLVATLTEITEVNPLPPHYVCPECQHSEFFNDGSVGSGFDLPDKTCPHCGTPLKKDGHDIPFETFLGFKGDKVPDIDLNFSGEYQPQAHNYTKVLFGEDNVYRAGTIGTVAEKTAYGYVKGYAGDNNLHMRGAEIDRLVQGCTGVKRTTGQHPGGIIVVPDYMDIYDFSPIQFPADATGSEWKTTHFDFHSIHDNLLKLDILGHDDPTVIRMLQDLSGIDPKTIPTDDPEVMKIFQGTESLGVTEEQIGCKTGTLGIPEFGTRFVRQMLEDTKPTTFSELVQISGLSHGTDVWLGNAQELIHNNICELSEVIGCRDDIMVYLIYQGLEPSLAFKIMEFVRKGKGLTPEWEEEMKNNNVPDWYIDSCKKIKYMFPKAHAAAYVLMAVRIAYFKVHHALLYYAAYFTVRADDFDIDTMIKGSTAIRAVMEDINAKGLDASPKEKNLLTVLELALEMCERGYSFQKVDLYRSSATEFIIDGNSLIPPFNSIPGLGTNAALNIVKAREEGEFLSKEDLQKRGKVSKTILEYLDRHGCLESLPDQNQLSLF

Records with an inconclusive call do not appear. Activity calls are given as the source filed them. Calls come from the whole dose curve; as a rule, active = well fitted curve in the direction sought with a large enough effect; inconclusive = small, poorly fitted or top-dose-only effect, or another doubt; inactive = no such curve, though single readings can be large; an effect the other way counts as inactive or inconclusive.

Chain of RecQ-like DNA helicase BLM (Homo sapiens) (P54132 whole entry, looked up): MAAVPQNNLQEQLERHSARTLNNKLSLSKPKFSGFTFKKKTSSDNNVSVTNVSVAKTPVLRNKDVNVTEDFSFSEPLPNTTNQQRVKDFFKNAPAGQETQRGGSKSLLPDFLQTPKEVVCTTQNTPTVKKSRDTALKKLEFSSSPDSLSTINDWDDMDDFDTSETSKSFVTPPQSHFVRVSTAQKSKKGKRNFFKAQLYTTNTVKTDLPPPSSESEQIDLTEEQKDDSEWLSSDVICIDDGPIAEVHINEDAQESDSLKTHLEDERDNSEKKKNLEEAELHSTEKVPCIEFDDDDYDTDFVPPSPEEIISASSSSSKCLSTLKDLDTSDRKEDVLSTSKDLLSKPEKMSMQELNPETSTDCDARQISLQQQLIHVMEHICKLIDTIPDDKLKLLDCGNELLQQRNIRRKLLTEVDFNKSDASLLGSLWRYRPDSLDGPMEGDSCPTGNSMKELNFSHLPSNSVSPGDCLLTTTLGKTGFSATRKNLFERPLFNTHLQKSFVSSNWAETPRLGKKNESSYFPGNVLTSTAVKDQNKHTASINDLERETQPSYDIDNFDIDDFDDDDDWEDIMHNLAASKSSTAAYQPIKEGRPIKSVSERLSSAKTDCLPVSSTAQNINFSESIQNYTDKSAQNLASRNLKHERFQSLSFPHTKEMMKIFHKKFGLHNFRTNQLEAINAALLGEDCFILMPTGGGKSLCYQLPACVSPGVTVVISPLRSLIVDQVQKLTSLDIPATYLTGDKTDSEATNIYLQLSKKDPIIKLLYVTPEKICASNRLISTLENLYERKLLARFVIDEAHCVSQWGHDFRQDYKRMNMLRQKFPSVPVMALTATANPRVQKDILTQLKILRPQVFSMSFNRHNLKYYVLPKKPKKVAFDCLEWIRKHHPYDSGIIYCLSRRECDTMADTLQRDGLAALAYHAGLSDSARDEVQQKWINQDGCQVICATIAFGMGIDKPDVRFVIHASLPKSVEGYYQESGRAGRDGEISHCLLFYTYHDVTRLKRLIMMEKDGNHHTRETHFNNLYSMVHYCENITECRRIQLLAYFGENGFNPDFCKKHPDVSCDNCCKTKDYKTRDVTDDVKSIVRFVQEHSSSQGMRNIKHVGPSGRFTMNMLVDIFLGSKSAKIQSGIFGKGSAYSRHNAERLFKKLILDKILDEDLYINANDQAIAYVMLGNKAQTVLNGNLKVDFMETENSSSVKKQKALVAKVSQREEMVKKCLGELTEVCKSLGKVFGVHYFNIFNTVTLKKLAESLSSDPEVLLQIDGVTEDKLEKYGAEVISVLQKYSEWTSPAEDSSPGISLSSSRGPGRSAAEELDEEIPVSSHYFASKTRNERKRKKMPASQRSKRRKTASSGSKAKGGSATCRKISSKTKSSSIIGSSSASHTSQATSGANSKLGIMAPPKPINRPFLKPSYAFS
Chain of Ubiquitin carboxyl-terminal hydrolase 2 (Homo sapiens) (O75604 whole entry, looked up): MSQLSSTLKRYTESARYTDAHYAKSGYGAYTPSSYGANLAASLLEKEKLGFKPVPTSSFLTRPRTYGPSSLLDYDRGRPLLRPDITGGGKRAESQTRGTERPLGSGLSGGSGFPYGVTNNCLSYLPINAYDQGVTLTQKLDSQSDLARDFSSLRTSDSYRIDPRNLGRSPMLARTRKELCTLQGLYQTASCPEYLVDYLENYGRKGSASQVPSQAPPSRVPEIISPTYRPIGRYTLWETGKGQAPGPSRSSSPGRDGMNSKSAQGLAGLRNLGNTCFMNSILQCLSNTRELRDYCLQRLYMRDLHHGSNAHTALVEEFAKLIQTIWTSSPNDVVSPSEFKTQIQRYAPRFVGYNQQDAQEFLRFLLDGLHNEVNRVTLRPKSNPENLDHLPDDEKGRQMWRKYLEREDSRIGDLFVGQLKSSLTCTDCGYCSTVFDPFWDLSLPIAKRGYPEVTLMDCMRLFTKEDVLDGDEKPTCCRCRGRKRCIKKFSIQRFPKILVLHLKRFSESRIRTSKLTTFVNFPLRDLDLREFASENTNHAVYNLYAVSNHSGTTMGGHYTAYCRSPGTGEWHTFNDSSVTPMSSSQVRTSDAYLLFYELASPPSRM

As to `CC[C@H](CO)Nc1nc(NCc2ccccc2)c2ncn(C(C)C)c2n1`, the outcome in experiment [1] and in [2] was inactive.

For `O=c1c2ccccc2nc2n1CCc1c-2[nH]c2ccccc12`, the Potency in experiment [3] is 12.6 µM (active). Moreover, the result in experiment [4], in experiment [1], in experiment [5], in experiment [6], in [7] and in experiment [8] was inactive. Moreover, the result in experiment [9] and in [10] was inactive.
